# This is one part of the list. Results filed as inconclusive are left out. Calls of active or inactive are those of the source. The call rests on the fitted dose curve; in most records, active means well fitted inhibition curve with a large enough effect; inconclusive means small, poorly fitted or top-dose-only effect; inactive means flat fitted curve, though single readings scatter.
# Tested on: Trypanosoma brucei pyruvate kinase (TbPYK)
# Test: qHTS of Trypanosoma Brucei Inhibitors: Orthogonal Assay for Cherry-picked Compounds; further: nearly all actives have a fitted effect of over 75% in size
# Details: recombinant TbPYK, ADP-Glo luminescence, 60 min; series mostly up to 76.9 µM
# Text: Members of the Trypanosomatidae family of parasitic protozoans cause a spectrum of diseases throughout the tropical and subtropical world. Sleeping sickness, caused by two subspecies of Trypanosoma brucei, is endemic to areas of sub-Saharan Africa, while Chagas' disease, a manifestation of Trypanosoma cruzi infection, is prevalent throughout Central and South America. In addition, many species of Leishmania are responsible for a range of cutaneous and visceral diseases, causing ulcers, destructive lesions and kalaazar, a lethal infection of the viscera. These diseases cause severe public health and economic burdens on populations that are often already caught in a tragic cycle of poverty, poor nutrition and disease. Collectively, parasites of the trypanosomatid family infect 30 million people worldwide (~500 million live in endemic areas), and account for ~130K deaths annually. Existing treatments have developed little in the past 50 years, and suffer from toxicity, poor efficacy and resistance; the goal of this project is to develop lead drugs that will be suitable for entry into pre-clinical trials. […] Glycolysis in axenically cultured T. cruzi, representing the intracellular pathogenic stage, is also essential for these parasites. {Engel, 1987} This project aims to discover and optimize selective inhibitors of the glycolytic enzyme pyruvate kinase (PYK) from Trypanosoma brucei, the parasite that causes sleeping sickness. […] Trypanosomatid PYKs show significant differences from their human counterparts including only 47-50% sequence identity and different allosteric and activation properties.{Callens, 1992} To this end, a qHTS was done against the MLSMR to discover inhibitors. To confirm activity of the cherrypicked compounds, an orthogonal assay was developed. While the primary qHTS provides a luminescence-based detection of TbPyK by measuring ATP production, the orthogonal assay will measure the amount of ADP substrate remaining. Decrease in activity signal indicative of inhibition of T. brucei proliferation is the desired outcome for this assay. NIH Molecular Libraries Probe Production Network [MLPCN] NIH Chemical Genomics Center [NCGC] Grant: MH095452 PI Name: Malcolm Walkinshaw, University of Edinburgh
# Briefly, 2 uL of substrate/TbPYK buffer (all columns but column 4) are dispensed into Greiner white solid-bottom 1536-well assay plates. Column 4 gets just buffer without enzyme. Compounds are then transferred via Kalypsys pin tool equipped with 1536-pin array (10 nL slotted pins, V&P Scientific, San Diego, CA). Following addition of compound, 1 uL of ADP (130 uM final concentration, columns 1-48) is added to initiate the reaction. The plates are then incubated at room temperature for 60 minutes. ADP-Glo (Promega) reagent I is added (2.5 uL) and plates incubated for 10 minutes. ADP-Glo reagent II is then added (5 uL), followed by a 10 minute room temperature incubation, before being transferred to a ViewLux high-throughput CCD imager (PerkinElmer), wherein single end-point measurements of luminescence are acquired using a clear filter. All reagents are diluted in an assay buffer consisting of 50 mM TEA (pH 7.2), 100 mM KCl, 10 mM MgCl2, 0.05% BSA and 0.01% Tween-20.
# Potency means the concentration at half of the fitted maximal effect.
row,Compound,Potency
1,CC(=O)N1CC[n+]2c(-c3ccc([N+](=O)[O-])cc3)csc21,1.78 µM (active)
2,O=C(CCCCCn1c(=S)[nH]c2ccsc2c1=O)NC1CCCCC1,14.1 µM (active)
3,COC(=O)/C=C\C(=O)Nc1cccc([N+](=O)[O-])c1,17.8 µM (active)
4,COc1cc(C2CC(=O)N3CN(Cc4ccccc4)CSC3=C2C#N)ccc1OCc1ccccc1 (stereo unspecified),0.447 µM (active)
5,CSc1c(SCc2ccccc2)cnn(Cc2ccccc2)c1=O,14.1 µM (active)
6,O=C(CSc1nnc(-c2ccco2)n1CC1CCCO1)c1ccccc1 (stereo unspecified),35.5 µM (active)
7,O=C(CN1CCN(c2ccc(O)cc2)CC1)Nc1cc(S(=O)(=O)N2CCOCC2)ccc1Cl,12.6 µM (active)
8,COc1cccc(C(=O)Nc2ccc(N3CCCC3)cc2)c1,inactive
9,Cc1nc2ccc(S(=O)(=O)NCC(=O)O)cc2s1,11.2 µM (active)
10,N#Cc1c(N2CCCCC2)nc(N)c2c(N)nc(SCC(=O)O)cc12,35.5 µM (active)
11,NC(=O)c1c(Nc2nc3c(F)cccc3s2)sc2c1CCCC2,8.91 µM (active)
12,Cc1ccc(/C=C/C(=O)Nc2ccc([N+](=O)[O-])c(NC(=O)/C=C/c3ccc(C)o3)c2)o1,20 µM (active)
13,Cc1cccc(-n2c(N)c(C(=O)N3CCN(C)CC3)sc2=S)c1,5.01 µM (active)
14,c1ccc(-c2nnc3n2NC(c2ccc4c(c2)OCO4)S3)cc1 (stereo unspecified),0.141 µM (active)
15,O=C(Nc1ccc(S(=O)(=O)N2CCOCC2)cc1)c1ccc2ncsc2c1,15.8 µM (active)
16,O=c1[nH]c2ccccc2n2c(-c3ccccc3)nnc12,0.1 µM (active)

row,Compound,Potency
1,COc1ccc(Cc2nnc(NS(=O)(=O)Cc3ccccc3)s2)cc1,inactive
2,Cc1cc(C2=NNC(=Nc3ccc(S(=O)(=O)N4CCOCC4)cc3)SC2)c(C)n1CC1CCCO1 (stereo unspecified),15.8 µM (active)
3,Cc1c(C)c(C)c(S(=O)(=O)N2CCC3(CC2)OCCO3)c(C)c1C,inactive
4,Cc1nonc1C(=O)N/N=C/c1ccc(O)cc1,inactive
5,Cc1ccc(NC(=O)c2cc(-c3ccc(C)o3)nc3ccccc23)nc1,35.5 µM (active)
6,Cc1cc(C#N)c(SCC(N)=O)nc1-c1ccc(F)cc1,5.01 µM (active)
7,COCCNC(=O)Nc1ccc2nc(-c3ccco3)c(-c3ccco3)nc2c1,8.91 µM (active)
8,O=C(COC(=O)c1ccccc1)c1ccc2c(c1)OCCO2,inactive
9,CN(c1ccccc1)S(=O)(=O)c1cccc(NC(=O)Cc2ccc(Cl)cc2)c1,12.6 µM (active)
10,O=C(CSc1ccc(-c2ccco2)nn1)Nc1cccc(F)c1,31.6 µM (active)
11,O=C1C=CC(=O)N1c1ccc(N2CCCCC2)cc1,3.55 µM (active)
12,C=CCn1c(=S)[nH]c2scc(-c3ccco3)c2c1=O,17.8 µM (active)
13,Cc1ccc(C)c2c1cc(C)c1nnc(SCC(=O)Nc3cccc(C(=O)O)c3)n12,1 µM (active)
14,COc1cccc(C(=O)c2cc3ccc(O)cc3oc2=O)c1,inactive
15,Oc1c(CN2CCOCC2)ccc(CN2CCOCC2)c1O,7.08 µM (active)

# — PubChem BioAssay AID720584 (National Center for Advancing Translational Sciences (NCATS), 2013)
